From PubChem BioAssay AID1345082 (National Center for Advancing Translational Sciences (NCATS), 2018)
About 4,000 (4.3%) of roughly 94,000 compounds were called active. Inconclusive results (about 29%) are left out. The entries come from a sample that favours actives as a whole. Unmarked numbers belong to inactive results. The call rests on the fitted dose curve; in most records, active means well fitted inhibition curve with a large enough effect; inconclusive means small, poorly fitted or top-dose-only effect; inactive means no such curve, though single readings can be large or run the other way.

Test: Cytotoxic Profiling in NIH 3T3 Cell Line of Diverse Libraries Using Quantitative High-Throughput Screening; further: nearly all actives have a fitted effect of over 55% in size
Conditions: NIH 3T3 viability, CellTiter-Glo ATP luminescence, 48-72 h; series mostly up to 96.7 µM; activity change, negative = cytotoxicity: at the top concentration
Text: Cell-based phenotypic screening is a commonly used approach to discover biological pathways, novel drug targets, chemical probes and high-quality hit-to-lead molecules. Many hits identified from high-throughput screening campaign are ruled out through a series of follow-up potency, selectivity/specificity, and cytotoxicity assays. Prioritization of molecules with little or no cytotoxicity for a more in-depth downstream evaluation influence the future direction of projects, so cytotoxicity profiling of the screening libraries at early stage is essential for increasing the likelihood of candidate success. In this study, we analyzed results from a cell-based cytotoxicity screening campaign, comprising nearly 10,000 compounds in NCATS annotated libraries, and over 100,000 compounds in a diversity library, evaluated in four normal cell lines (HEK 293, NIH 3T3, CRL-7250 and HaCat) and a cancer cell line (KB 3-1, a HeLa subline) with overall screening outcomes, hit rates, pan-activity and selectivity. For the annotated library, we also examined the primary targets and mechanistic pathways regularly associated with cell death. To our knowledge, this is the first study to use high-throughput screening to profile large libraries for cytotoxicity assessment in both normal and cancer cell lines. In summary, the results generated here constitutes a valuable resource for the scientific community and provides insight on identifying cytotoxic compounds with particular mechanisms of action, and prioritizing compounds with suitable cytotoxicity profile for further evaluation.
NIH 3T3 cells were seeded into white 1536-well plates using a Multidrop Combi peristaltic dispenser (ThermoFisher, Waltham, MA) at a density of 400 cells/well in 5 uL of medium respectively. A pintool (Kalypsys) was used to transfer 23 nL of compound solution to the 1536-well assay plates. After 48 or 72 hr incubation at 37 degree Celsius, 5% CO2 and 95% humidity, 2.5 uL of CellTiter-Glo (Promega) was dispensed into each well using a dispenser (Aspect Automation, St. Paul, MN) with solenoid valves (Lee Valves, Westbrook CT). Plates were left at room temperature for 10 min before imaging the ATP-coupled luminescence using a ViewLux microplate imager (PerkinElmer, Waltham, MA).
On the % scale 0 is the no-effect control and ±100 the full control effect; potency means the concentration at half of the fitted maximal effect.

SMILES	Potency	activity change, negative = cytotoxicity	outcome
O=C(Cn1nc2c(cc1=O)CCCC2)NC1CCCc2c1[nH]c1c(Cl)cccc21 (stereo not given)		-11.9%	
CN(C)c1ccc(CN2CCOC[C@H]2c2ncc(-c3cccc(F)c3)[nH]2)cc1		-27.2% [at 138 µM]	
O=C(c1cccnc1)N1CCN(c2cc(-c3ccccc3)[nH]n2)CC1		-25.7%	
COc1ccccc1N1CCCc2ncc(C(=O)N3CCCC[C@@H]3c3ccccc3)cc21	70.8 µM (active)		
O=C(C1CCOC1)N1CCC(N(Cc2ccccc2)C2CCOCC2)CC1 (stereo not given)			inactive
CC(C)CNC(=O)c1nnn2c1COC(c1ccc(Br)cc1)C2 (stereo not given)		-19.1%	
CCCn1ncc(C(=O)NCC2(O)CCCNC2)c1C (stereo not given)		3.08%	
Cc1cc(C2CCCN2C(=O)c2ccc(F)c(F)c2)on1 (stereo not given)		-11.7%	
CC(=O)NCCC(=O)N1Cc2ccccc2CC2(CCCCN2CC2CCNC2)C1 (stereo not given)		-0.729%	
COCCC1(NC(=O)C2CCOCC2)CCN(C(=O)C2COc3ccccc3O2)CC1 (stereo not given)		-5.99%	
c1cc(-c2ccc3c(c2)OCCCO3)n2ncnc2n1		-6.36%	
c1ccc(-c2noc(-c3ccccc3OC3CCNC3)n2)cc1 (stereo not given)	12.6 µM (active)		
COc1cccc(F)c1C(=O)N1C[C@H](N)C[C@H]1C(=O)NC(C)C		-22.2%	
O=C(N1CCN(c2cc(-c3ccc(Cl)cc3)[nH]n2)CC1)C1(c2ccccc2)CC1	35.5 µM (active)		
CCOc1ccccc1C1NC(=O)N(CC(=O)Nc2c(C)cccc2Cl)C2=C1C(=O)OC2 (stereo not given)		-3.32%	
CC(C)NC(=O)N1CCN(CCCn2nc3n(c2=O)CCCC3)CC1		-16.3%	
O=C(c1ccc(C(F)(F)F)cc1)N1CCCC2(CC(c3ccccn3)=NO2)C1 (stereo not given)		-7.84%	
COc1ccc(C2Cn3cnc(C(=O)N4CCC(C(=O)NC5CCCC5)CC4)c3CO2)cc1 (stereo not given)		-13.7%	
O=C(NC1CCN(c2cc(-c3ccc(F)cc3)[nH]n2)C1)c1cc2ccccc2[nH]1 (stereo not given)	39.8 µM (active)		
O=C(NCc1cccnc1)C1CCC(=O)N1C1CCNCC1 (stereo not given)		-3.85%	
COc1ccccc1CNC(=O)c1nn(CC2CC2)c2c1CNCC2		-23.4%	
Cc1ncc2c(c1CNC(=O)c1ccccc1F)CCN(C(=O)Cc1cccc(F)c1)C2		-9.27%	
O=C(c1cccc(F)c1)N1CCC(CCOc2ccc(F)cc2)C1 (stereo not given)	39.8 µM (active)		
COc1ccccc1-c1cnc(NC(=O)c2ccc(Cl)cc2)c2c1CCO2	79.4 µM (active)		
CC(=O)N1CCCC1C(=O)N1CCC(c2ccccc2)CC1 (stereo not given)		2.07% [at 138 µM]	
